# MBD2 inh = MBD2-methylated oligo binding inhibition | Q9UBB5 | TR-FRET, MBD2 binding to methylated oligonucleotide | inhibition, % at 4.4 µM | 0.31% of 370,000 active | AID 686964; in the data active = inhibition above about 13%
# rCAG RNA binder = molecules binding r(CAG) RNA repeats. inhibition, % at 3 µM. AID 651821. 1.3% of 370,000 active. r(CAG) RNA repeat, TO-PRO-1 dye displacement fluorescence;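 active = inhibition above the plate cutoff, the mean of all test compounds on that plate plus 3 SD, cut at about 35% in these data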;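 note: 0% = DMSO alone and 100% = 100 µM mitoxantrone as full dye displacement; higher means more dye released from RNA so lower well fluorescence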
# ABHD5-PLIN5 inh = ABHD5-PLIN5 protein interaction inhibition; Q00G26+Q8WTS1; Split G. princeps luciferase complementation, luminescence, 4 h; inhibition, % at 4 µM; 0.78% of 360,000 active;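 active = inhibition above the mean inhibition across every tested compound plus 3 SD, cut at about 22% in these data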;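 note: 0% = DMSO only wells and the 100% control is not disclosed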
# Target sequence (Q00G26 whole entry, looked up): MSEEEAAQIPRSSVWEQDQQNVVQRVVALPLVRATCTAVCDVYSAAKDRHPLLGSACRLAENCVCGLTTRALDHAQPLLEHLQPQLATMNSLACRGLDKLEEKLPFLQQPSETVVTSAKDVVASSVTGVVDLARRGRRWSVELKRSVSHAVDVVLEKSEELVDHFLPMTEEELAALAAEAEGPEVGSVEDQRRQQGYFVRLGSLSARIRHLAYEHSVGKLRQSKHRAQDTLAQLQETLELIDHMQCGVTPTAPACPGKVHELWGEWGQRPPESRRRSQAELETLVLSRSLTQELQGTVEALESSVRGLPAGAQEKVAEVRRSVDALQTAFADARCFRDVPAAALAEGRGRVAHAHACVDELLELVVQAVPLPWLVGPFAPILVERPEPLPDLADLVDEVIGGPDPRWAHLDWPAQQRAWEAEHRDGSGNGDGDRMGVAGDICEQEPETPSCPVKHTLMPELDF
# Target sequence (Q8WTS1 whole entry, looked up): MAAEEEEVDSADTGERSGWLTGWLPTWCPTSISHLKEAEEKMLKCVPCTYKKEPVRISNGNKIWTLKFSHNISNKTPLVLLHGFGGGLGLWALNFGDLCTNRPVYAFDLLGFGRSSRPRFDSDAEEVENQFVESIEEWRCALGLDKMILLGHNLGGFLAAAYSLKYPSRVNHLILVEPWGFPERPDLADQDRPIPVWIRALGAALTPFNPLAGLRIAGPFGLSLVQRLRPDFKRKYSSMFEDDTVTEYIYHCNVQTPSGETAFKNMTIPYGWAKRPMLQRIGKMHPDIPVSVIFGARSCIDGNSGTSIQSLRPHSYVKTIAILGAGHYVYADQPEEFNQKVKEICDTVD
# UHRF1 binding = UHRF1 methyl-DNA binding inhibition; Q96T88; UHRF1 binding to methylated oligo, TR-FRET; inhibition, % at 4.4 µM; 0.75% of 370,000 active; in the data active = inhibition above about 21%;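 note: UHRF1 SRA domain binding a hemimethylated CpG hairpin DNA probe; 0% = median of test compound wells and 100% = reference inhibitor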
# LEDGF integ inh = blocks HIV-1 LEDGF/p75-dependent DNA integration; TR-FRET IN-LEDGF/p75 DNA integration, Eu/Cy5; inhibition, % at 3.7 µM; 0.64% of 370,000 active; AID 743269;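 active = inhibition above the screen-wide mean plus 3 SD, cut at about 13% in these data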;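 note: signal is the Cy5 over europium emission ratio at 671 and 618 nm; 0% = plate median of compound wells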
# PRMT1 inh = PRMT1 (human) inhibition, primary screen; recombinant PRMT1, activity-based probe fluorescence polarization; inhibition, % at 2.79 µM; 1.3% of 370,000 active;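 active = inhibition above about 21% made by adding two undisclosed values, limit read from the data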
# * = called active by the depositor; . = no result shown. Compounds with a hit are over-represented: about 4.1% of the library has one in this group of screens.
SMILES,MBD2 inh,rCAG RNA binder,ABHD5-PLIN5 inh,UHRF1 binding,LEDGF integ inh,PRMT1 inh
Cc1ccc(-c2c(C(=O)NCC(C)C)oc(=O)c3ccccc23)cc1,-2.7,-3.0,.,0.4,-1.4,1.7
Cc1cc(Cl)cc2sc(=S)[nH]c12,-2.1,2.6,-6.2,-1.2,5.0,22.1*
Cc1ccccc1N1CCN(S(=O)(=O)c2ccc3c(c2)n(C)c(=O)c(=O)n3C)CC1,-1.8,7.3,.,2.2,1.0,1.2
COc1ccc(C(=O)Oc2ccc3oc(=O)sc3c2)cc1,-0.1,19.2,23.1*,4.5,-4.6,75.7*
CCCc1nc2ccc(Br)cn2c1Cc1cccc(Cl)c1,7.8,6.3,-1.3,21.0*,-1.6,0.6
COC(=O)C1CN(Cc2ccccc2)CCS(=O)(=O)N1Cc1cccc(Cl)c1 (configuration not stated),-4.3,-0.8,.,1.1,1.2,-3.0
Cc1nc(SC2CC(=O)N(c3cc(Cl)cc(Cl)c3)C2=O)nc2c1CCCC2 (configuration not stated),1.9,8.3,-6.6,2.9,4.4,24.1*
C=CCN1C[C@@H](COCc2ccccc2)Oc2cc(F)ccc2S1(=O)=O,-5.0,-0.8,.,3.0,0.8,3.5
C#CCN1CC(N(C)CCOC(=O)CC2C=CCC2)CS1(=O)=O (configuration not stated),-2.6,1.1,.,-0.4,-1.0,3.4
Cc1cc(C)c(-c2c(O)c3cccnc3n(C)c2=O)c(C)c1,-4.1,-3.4,4.3,28.7*,-1.5,0.8
COC[C@@H](O)[C@H]1OCc2cc(OC)ccc2[C@@H]1/C=C/c1ccccc1,3.6,1.8,.,2.4,-3.6,-1.9
O=C(O)CCCC(=O)Nc1ccccc1C(=O)O,1.4,2.0,1.0,0.4,15.6*,0.7
COc1ccc(C(=O)NCc2nnc(SCC(=O)Nc3nc4ccccc4s3)o2)cc1,1.2,7.7,-6.4,1.3,-2.6,22.6*
COc1cccc(C2C(C(=O)c3ccc(C)o3)=C(O)C(=O)N2c2cc(C)on2)c1 (configuration not stated),3.3,11.2,-19.3,0.3,-0.6,4.3
Cc1ccc(-c2csc(NC(=O)c3cccc(N4C(=O)CCC4=O)c3)n2)o1,.,.,22.2*,.,.,.
CC(C)c1csc(CN2CCC(CO)(Cc3cccc(F)c3)CC2)n1,6.1,-9.9,-5.0,58.8*,-4.2,5.8
CC(=O)N1CC[n+]2c(-c3ccc(Cl)cc3Cl)csc21,2.1,5.6,-20.2,0.7,0.7,57.0*
Cc1ccc(S(=O)(=O)NCCSCc2ccco2)cc1,2.1,-0.4,0.2,-1.4,-2.8,1.9
CC12COC3(C(=O)Nc4ccc(F)cc4)CC1CCC32C (configuration not stated),0.9,-1.2,1.4,3.7,-3.0,0.6
C=C(C)c1cccc(C(C)(C)NC(=O)N2CCCCC2CC)c1 (configuration not stated),6.6,-4.6,6.0,22.4*,3.0,2.4
C/C(=N\N=C(N)N)c1ccc(Cl)cc1Cl,1.4,12.2,6.3,38.4*,-5.0,2.4
CCN(CC)c1ccc(NC(=O)CSc2nnc(SCc3ccc(Cl)cc3)s2)cc1,6.4,5.7,.,2.3,-4.7,0.1
CC(=O)N1CCC2(CC1)CC(=O)c1cc(Cl)ccc1O2,-0.2,1.6,2.5,-2.4,0.5,1.9
CC(Sc1ccccc1)C(=O)Nc1cccc(N(C)S(C)(=O)=O)c1 (configuration not stated),-4.8,0.1,4.0,23.1*,-0.7,-0.6
Cc1ccc(-c2cc(C(=O)OCC(=O)N(C)c3c(N)n(Cc4ccccc4)c(=O)[nH]c3=O)c3ccccc3n2)o1,1.6,15.2,8.1,1.5,-1.2,23.9*
SMILES,MBD2 inh,rCAG RNA binder,ABHD5-PLIN5 inh,UHRF1 binding,LEDGF integ inh,PRMT1 inh
[N-]=C=C1C(=O)NC(=O)C([n+]2ccc(-c3ccncc3)cc2)C1c1ccccc1C(F)(F)F (configuration not stated),-5.1,33.8,-5.5,-2.6,-6.8,7.8
O=C(Nc1nccs1)c1c(O)c2c([nH]c1=O)CCCC2,4.1,-2.3,-3.5,1.9,0.4,-4.3
CN(Cc1ccccc1)C(=O)NC1CCCCC1,2.8,1.1,-4.0,0.8,3.0,0.1
CCCc1nc2ccc(Br)cn2c1Cc1ccccc1,3.9,4.5,-0.5,23.0*,3.6,-3.5
COC(=O)Cc1nnn2c1[C@H](C)[C@H](c1ccccc1Br)OC[C@H](C)C2,-2.5,4.3,.,-1.1,2.5,-4.8
CN(C(=O)/C=C/c1ccc2c(c1)OCO2)c1ccccc1,6.7,1.4,2.3,14.7,-5.5,3.5
CC(C)c1cc2c(c(O)c1O)[C@@]13CCCC(C)(C)C1CC2OC3=O (some centres not stated),2.5,14.4,-3.1,-4.9,-5.2,36.3*
CC(C)(C)OC(=O)N1CCC[C@@H]1C(=O)N1CCC[C@H]1C(=O)NCc1ccccc1,-1.0,0.5,.,-1.2,0.7,2.7
O=C(O)c1ccccc1C1Nc2ccccc2C(=O)N1CCCN1CCOCC1 (configuration not stated),4.7,0.1,2.4,40.2*,2.5,0.6
COC(CNC(=O)[C@H](Cc1ccccc1)NC1(C(=O)NC2CCCCC2)CCCC1)OC,4.5,.,.,4.9,6.3,-2.2
CC(C)N(Cc1ccccc1)C(=O)COC(=O)/C=C/c1cnc2ccccc2n1,-2.0,-1.7,4.9,-2.2,2.6,1.3
O=C1NC(=S)SC1=C1CCCC1,4.3,8.3,-11.4,21.3*,8.0,24.4*
COC(=O)C1=C(C)N(c2ccccc2)C(=S)NC1c1ccccc1C(F)(F)F (configuration not stated),-1.9,-3.5,-1.4,44.0*,-5.9,2.2
COc1ccc2c3c(cccc13)N(C)N=C2C,-3.2,-0.2,-13.1,4.4,12.6,47.9*
COC(=O)c1cc2c(c3c4cc(C)ccc4n(S(=O)(=O)c4ccc(C)cc4)c13)C(=O)N(Cc1ccccc1OC)C2,2.5,12.2,.,-1.4,-1.2,1.3
COc1cccc(-c2noc(Cn3nc(C)c([N+](=O)[O-])c3C)n2)c1,-1.5,2.5,1.8,-0.5,1.0,23.2*
O=C(O)CC(SCC(=O)Nc1ccc(Cl)c(S(=O)(=O)N2CCOCC2)c1)C(=O)O (configuration not stated),-3.5,2.2,-10.0,-1.8,0.1,42.6*
O=C(Cc1ccc(Cl)cc1Cl)NCc1cccnc1,0.9,2.0,-0.5,21.0*,-1.8,0.2
Cc1ccc(S(=O)(=O)Nc2nc3ccccc3nc2NCC2CCCO2)cc1C (configuration not stated),-2.3,41.9*,-0.4,0.0,-3.0,1.9
CCCCc1nnc(NC(=O)CSc2nc(O)c(Cc3ccccc3)c(=O)[nH]2)s1,7.4,-0.3,9.9,4.8,-0.4,6.1

# Source: PubChem BioAssay
